Here are results for 12 compounds from the supplement of paper PMC9694430.

In this test the test system is LOC_OS02G54510-cb004. Kind of test: thermal shift delta Tm vs DMSO control; higher = stronger stabilization (binding). Conditions: 12.5 µM; protein concentration 2 µM. In a few lines: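 The melting temperature shift given here is a triplicate mean, measured against protein that received only DMSO. Melting temperatures came from Boltzmann fits of differential scanning fluorimetry data on E. coli-expressed, purified rice kinase domain constructs. Each 19.5 μl well contained 2 μM kinase, 100 mM potassium phosphate pH 7.5, 150 mM NaCl, 10% glycerol, 5 × SYPRO Orange and compound in DMSO. Plates were scanned from 25°C to 95°C at 0.05°C/s.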
With `COc1ccc(CC(=O)Nc2nc3c(s2)CCc2ccccc2-3)cc1OC`, the “thermal shift delta Tm” value is -0.24 °C. Regarding `CNS(=O)(=O)Nc1nccc(Cc2c(C)c3ccc(Oc4ncccn4)cc3oc2=O)c1F`, the “thermal shift delta Tm” value was -0.03 °C.

For the compound `C[C@H](NC(=O)/C(C#N)=C/c1cccc(Br)n1)c1ccccc1`, the “thermal shift delta Tm” value was -0.57 °C. Consider `COc1ccc(COc2cc3oc(=O)c4cc(C(C)O)ccc4c3cc2OC)cc1` (configuration not stated) [Palomid 529 (P529)], for which the “thermal shift delta Tm” value was 0.29 °C. Consider `CC(C)(C)Cn1c(N)nc2ccc(-c3[nH]c(C(C)(C)C)nc3-c3ccc(F)cc3)nc21`, for which the “thermal shift delta Tm” value was determined as 0.25 °C. Turning to `COc1ccccc1-c1cc(Nc2cccc(CS(N)(=O)=O)c2)ncn1`, the “thermal shift delta Tm” value was found to be 0.61 °C.

Turning to `Cn1cnc(N)c2ncnc1-2` [3-Methyladenine (3-MA)], the “thermal shift delta Tm” value stood at 0.39 °C.

With `C=CC(=O)N[C@H]1CCOC[C@H]1Nc1ncc2cc(-c3c(Cl)c(OC)cc(OC)c3Cl)ccc2n1`, the “thermal shift delta Tm” value is -0.3 °C.

For `CCS(=O)(=O)Nc1ccc2c(c1)/C(=C(/Nc1ccc(CN3CCCCC3)cc1)c1ccccc1)C(=O)N2` [Hesperadin], the “thermal shift delta Tm” value came out at 0.53 °C. In the case of `Cc1cc(Nc2cc(N3CCN(C)CC3)nc(/C=C/c3ccccc3)n2)n[nH]1` [ENMD-2076 L-(+)-Tartaric acid], the “thermal shift delta Tm” value is 2.59 °C.

As for `Cc1ccc(F)c(NC(=O)Nc2ccc(-c3cccc4[nH]nc(N)c34)cc2)c1` [Linifanib (ABT-869)], the “thermal shift delta Tm” value is -0.22 °C. `CO[C@H]1C[C@@H]2CC[C@@H](C)[C@@](O)(O2)C(=O)C(=O)N2CCCC[C@H]2C(=O)O[C@H]([C@H](C)C[C@@H]2CC[C@@H](OCCO)[C@H](OC)C2)CC(=O)[C@H](C)/C=C(\C)[C@@H](O)[C@@H](OC)C(=O)[C@H](C)C[C@H](C)/C=C/C=C/C=C/1C` [Everolimus (RAD001)]: the “thermal shift delta Tm” value is -0.05 °C.
